Measured values reported in PubChem BioAssay (Tox21).
Results filed as inconclusive are left out. Activity calls are given as the source filed them. Unless noted, calls follow the shape of the dose curve; as a rule, active = well fitted curve in the direction sought with a large enough effect in the repeat runs; inconclusive = weak or mixed curves; inactive = no such curve, though single readings can be large; an effect the other way counts as inactive or inconclusive.

Tests used:
[1] = qHTS assay to identify small molecule agonists of the estrogen receptor alpha (ER-alpha) signaling pathway in the presence of an antagonist - cell viability counter screen (AID 1259386);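 also: series mostly up to about 92 µM; cells exposed to compounds for 22 h at 37 °C before the viability read; nearly all actives have a fitted effect of over 30% in size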
Outline: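 Cells are starved of estrogens for 5 days in charcoal-stripped serum, seeded for 24hr and co-treated with ICI-182,780 (10.0nM final) and test compounds. After 22hr at 37C, viability is read as CellTiter-Fluor fluorescence.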

[2] = target: Progesterone receptor (Homo sapiens) (UniProt P06401); experiment: qHTS assay to identify small molecule agonists of the progesterone receptor (PR) signaling pathway (AID 1346784; calls by dose curve; also: nearly all actives have a fitted effect of over 30% in size)
Sequence of Progesterone receptor (Homo sapiens) (P06401 whole entry, looked up): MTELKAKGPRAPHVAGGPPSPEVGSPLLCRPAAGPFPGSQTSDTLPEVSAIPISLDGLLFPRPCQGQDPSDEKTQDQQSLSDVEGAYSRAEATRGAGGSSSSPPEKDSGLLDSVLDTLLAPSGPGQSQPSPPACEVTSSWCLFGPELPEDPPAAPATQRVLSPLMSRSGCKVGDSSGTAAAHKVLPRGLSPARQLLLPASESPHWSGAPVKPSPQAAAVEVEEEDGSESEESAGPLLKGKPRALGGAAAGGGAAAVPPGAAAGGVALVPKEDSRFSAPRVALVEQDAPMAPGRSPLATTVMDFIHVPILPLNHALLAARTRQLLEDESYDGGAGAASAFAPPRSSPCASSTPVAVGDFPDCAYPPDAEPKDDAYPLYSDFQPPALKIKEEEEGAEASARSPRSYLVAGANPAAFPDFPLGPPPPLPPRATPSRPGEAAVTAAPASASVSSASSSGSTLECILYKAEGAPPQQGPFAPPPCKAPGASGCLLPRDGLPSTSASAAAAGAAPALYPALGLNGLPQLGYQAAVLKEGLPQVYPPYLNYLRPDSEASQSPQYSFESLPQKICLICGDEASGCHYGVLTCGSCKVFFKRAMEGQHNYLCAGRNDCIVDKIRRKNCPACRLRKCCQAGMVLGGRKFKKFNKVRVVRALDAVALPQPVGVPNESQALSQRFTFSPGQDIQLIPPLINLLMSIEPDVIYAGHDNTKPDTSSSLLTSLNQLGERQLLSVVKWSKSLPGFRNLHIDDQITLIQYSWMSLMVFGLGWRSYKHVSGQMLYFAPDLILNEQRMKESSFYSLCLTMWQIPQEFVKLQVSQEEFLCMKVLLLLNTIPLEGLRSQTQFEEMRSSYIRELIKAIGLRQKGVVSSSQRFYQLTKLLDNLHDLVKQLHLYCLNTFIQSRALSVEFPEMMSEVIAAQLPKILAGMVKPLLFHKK
Outline: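 PR-UAS-bla HEK 293T cells carrying a UAS-driven beta-lactamase reporter were seeded in medium with 2% charcoal-stripped FBS, preincubated 6 hr at 37C, then exposed to compounds in DMSO for 16 hr; agonism was read by LiveBLAzer B/G FRET fluorescence.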

[3] = target: Progesterone receptor (Homo sapiens) (UniProt P06401); experiment: qHTS assay to identify small molecule antagonists of the progesterone receptor (PR) signaling pathway (AID 1346795; active = well fitted inhibition curve with a large enough effect in the signal ratio in the repeat runs, not every such curve was filed as active; the % refers to the signal ratio; also: potency is read from the fitted curve at half-maximal effect)
Outline: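 PR-UAS-bla HEK293T cells carrying a UAS-driven beta-lactamase reporter were plated in medium with 2% charcoal-stripped FBS and rested 6 hr at 37C. Compounds were added with 1 nM R5020 (final) for 16 hr, then FRET substrate loaded 2 hr at room temperature.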

[4] = qHTS assay to identify small molecule antagonists of the progesterone receptor (PR) signaling pathway - cell viability counter screen (AID 1346798); also: series mostly up to about 92 µM; nearly all actives have a fitted effect of over 50% in size
Outline: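 PR-UAS-bla HEK293T cells in medium with 2% charcoal-stripped FBS were treated with compounds plus R5020 for 16 hr at 37C. Cell viability was then read by CellTiter-Glo luminescence after 30 min at room temperature in the same wells.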

[5] = qHTS assay to identify small molecule agonists of the progesterone receptor (PR) signaling pathway - cell viability counter screen (AID 1346799; calls by dose curve; also: nearly all actives have a fitted effect of over 45% in size)
Outline: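 PR-UAS-bla HEK293T cells, 3,000 per well in medium with 2% charcoal-stripped FBS, were preincubated 6 hr at 37C, then exposed to compounds for 16 hr; viability was read as CellTiter-Glo luminescence after 30 min at room temperature.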

[6] = qHTS assay to identify small molecule agonists of the TGF-beta/Smad signaling pathway - cell viability counter screen (AID 1346829); also: top concentration of the series differs between compounds; nearly all actives have a fitted effect of over 45% in size
Outline: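 Tox21 qHTS format: SBE-bla HEK 293T cells treated with DMSO-dissolved compounds for 5 hr; CellTiter-Glo luminescence after 30 min at room temperature.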

[7] = qHTS assay to identify small molecule agonists of the TGF-beta/Smad signaling pathway (AID 1346859; active = well fitted activation curve with a large enough effect in the signal ratio in the repeat runs, not every such curve was filed as active; the % refers to the signal ratio; also: series mostly up to about 77 µM)
Outline: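 HEK 293T cells stably carrying a beta-lactamase reporter driven by the Smad binding element were seeded overnight, exposed to DMSO-dissolved compounds for 5 hr at 37 C, 5% CO2, then loaded with FRET substrate for 2 hr at room temperature.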

[8] = target: Thyrotropin-releasing hormone receptor (Homo sapiens) (UniProt P34981); experiment: qHTS assay to identify small molecule antagonists of the thyrotropin-releasing hormone receptor (TRHR) signaling pathway (AID 1346877; active = well fitted inhibition curve with a large enough effect in the repeat runs, not every such curve was filed as active; also: series mostly up to about 51 µM)
Sequence of Thyrotropin-releasing hormone receptor (Homo sapiens) (P34981 whole entry, looked up): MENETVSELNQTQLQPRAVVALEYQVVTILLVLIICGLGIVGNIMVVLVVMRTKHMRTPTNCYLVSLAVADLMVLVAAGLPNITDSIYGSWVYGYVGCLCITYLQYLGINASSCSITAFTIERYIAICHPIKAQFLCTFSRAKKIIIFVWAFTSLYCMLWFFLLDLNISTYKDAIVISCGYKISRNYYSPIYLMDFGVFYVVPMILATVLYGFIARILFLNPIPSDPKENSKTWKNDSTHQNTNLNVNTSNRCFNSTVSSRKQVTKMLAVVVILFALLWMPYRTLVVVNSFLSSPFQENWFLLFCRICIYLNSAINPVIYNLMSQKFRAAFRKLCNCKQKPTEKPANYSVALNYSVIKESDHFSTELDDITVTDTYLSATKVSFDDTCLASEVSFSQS
Outline: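 Cells (TRHR-HEK293) are plated and kept 18 h at 37 °C/5% CO2. A calcium-sensitive dye is added for 2 h, compound follows for 5 min at room temperature, and TRH is then given at 1 nM final.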

[9] = target: Thyrotropin-releasing hormone receptor (Homo sapiens) (UniProt P34981); experiment: qHTS assay to identify small molecule agonists of the thyrotropin-releasing hormone receptor (TRHR) signaling pathway (AID 1346891; calls by dose curve; also: series mostly up to about 58 µM)
Outline: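 TRHR-expressing HEK293 cells were plated 18 h at 37 °C/5% CO2, loaded with calcium dye 2 h at 37 °C, then given compound in DMSO; fluorescence was read kinetically for 3 min at 1 s intervals.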

[10] = qHTS assay to identify small molecule antagonists of the TGF-beta/Smad signaling pathway - cell viability counter screen (AID 1346824); also: nearly all actives have a fitted effect of over 50% in size
Outline: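 SBE-bla HEK 293T cells, incubated overnight, then compound plus 0.25 ng/mL TGF-beta1 (stock added) for 5 hr at 37 C. Viability was read in the same wells by CellTiter-Glo luminescence after 30 min at room temperature.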

Measured: Potency

COC(=O)c1ccccc1S(=O)(=O)NC(=O)Nc1nc(C)cc(C)n1
inactive: [1] | [2] | [3] | [4] | [5] | [6] | [7] | [8] | [9]

CC(C)(C)OC(=O)c1ncn2c1[C@@H]1CCCN1C(=O)c1c(Br)cccc1-2
inactive: [1] | [2] | [3] | [4] | [5] | [10] | [6] | [8] | [9]

O=C(Cc1ccccc1)OCc1ccccc1
inactive: [1] | [2] | [3] | [5] | [10] | [6]

CCCCCCI
inactive: [1] | [2] | [3] | [4] | [10] | [6] | [7]

COC(=O)COc1ccc(Cl)cc1Cl
inactive: [1] | [2] | [3] | [4] | [5] | [10] | [6] | [8] | [9]

CSc1ccc(C(=O)C(C)(C)N2CCOCC2)cc1
inactive: [1] | [2] | [4] | [10] | [6] | [7] | [8] | [9]
active: [3] 27.3 µM

CC(C)CC(N(C)C)C1(c2ccc(Cl)cc2)CCC1 (configuration not stated)
inactive: [1] | [2] | [3] | [4] | [10] | [6] | [7] | [8] | [9]

CCS(=O)(=O)C(C)(C)S(=O)(=O)CC
inactive: [1] | [2] | [3] | [4] | [5] | [10] | [6] | [8] | [9]

CCCCP(CCCC)CCCC
inactive: [1] | [2] | [3] | [4] | [5] | [10] | [6] | [8] | [9]

CN1CCN(C(=O)O[C@H]2c3nccnc3C(=O)N2c2ccc(Cl)cn2)CC1
inactive: [1] | [2] | [3] | [4] | [5] | [10] | [6] | [8] | [9]

[Cl][Sn]([Cl])([Cl])[Cl]
inactive: [1] | [2] | [3] | [4] | [5] | [10] | [6] | [8] | [9]

CCC(C)n1c(=O)[nH]c(C)c(Br)c1=O (configuration not stated)
inactive: [1] | [2] | [3] | [4] | [10] | [6] | [7] | [8] | [9]

CNC(=O)Oc1ccccc1C1OCCO1
inactive: [1] | [2] | [3] | [4] | [10] | [6] | [7] | [8] | [9]

CS(=O)(=O)c1cc(C(F)(F)F)ccc1C(=O)c1cnoc1C1CC1
inactive: [1] | [2] | [3] | [5] | [10] | [6]

O=c1oc2ccccc2c(O)c1C1CCCc2ccccc21 (configuration not stated)
inactive: [1] | [2] | [3] | [4] | [10] | [6] | [8] | [9]

ClCCOCOCCCl
inactive: [1] | [2] | [3] | [4] | [5] | [10] | [6] | [8] | [9]

C[N+](=O)[O-]
inactive: [1] | [2] | [3] | [4] | [5] | [10] | [6] | [8] | [9]

Nc1ccccc1Cl
inactive: [1] | [2] | [3] | [5] | [10] | [6] | [7]

CC(=O)CCc1ccc2c(c1)OCO2
inactive: [1] | [2] | [3] | [4] | [10] | [6] | [8] | [9]

COc1cc(OC)nc(NC(=O)NS(=O)(=O)c2ncccc2C(=O)N(C)C)n1
inactive: [1] | [2] | [3] | [4] | [5] | [10] | [6] | [8] | [9]

CCCCOP(=O)(O)OCCCC
inactive: [1] | [2] | [3] | [4] | [5] | [10] | [6] | [8] | [9]

[As]#[In]
inactive: [1] | [2] | [3] | [4] | [5] | [10] | [6] | [8] | [9]

COc1cc(OC)nc(Oc2cccc(Oc3nc(OC)cc(OC)n3)c2C(=O)O)n1
inactive: [1] | [2] | [3] | [4] | [10] | [6] | [7] | [8] | [9]

Clc1ccccc1N1CCNCC1
inactive: [1] | [2] | [3] | [4] | [10] | [6] | [7] | [8] | [9]

CC1CN1P(=O)(N1CC1C)N1CC1C (configuration not stated)
inactive: [1] | [2] | [3] | [4] | [10] | [6] | [8] | [9]

c1ccc(N2CCNCC2)cc1
inactive: [1] | [2] | [3] | [4] | [10] | [6] | [7] | [9]

Cc1nc(N)nc(N)n1
inactive: [1] | [2] | [3] | [4] | [5] | [6] | [7] | [8] | [9]

ClC(Cl)Br
inactive: [1] | [2] | [3] | [4] | [5] | [6] | [7] | [8] | [9]

CC(Cl)(Cl)[N+](=O)[O-]
inactive: [1] | [2] | [3] | [4] | [5] | [10] | [6] | [8] | [9]
